Screens deposited in PubChem by National Center for Advancing Translational Sciences (NCATS).
Most compounds without a hit are left out; they make up all but 2.1% or so of the library.
FUS suppressor – qHTS for Suppressors of FUS Proteinopathy: Primary screen using FUS-linked yeast assay; AID 1347120, 2019; S. cerevisiae FUS-expressing, growth rescue, OD600, 24 h; 0.24% of 390,000 active; Potency, µM (doses to about 76.6 µM), hits mostly activators;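 also: plate controls were DMSO vehicle for no effect and reference control for full effect; nearly all actives have a fitted effect of over 55% in size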
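Toxicity suppression screen in FUS-yeast. Cells induced with 2% galactose, starting OD 0.005, treated 24hr at 30C with compounds at multiple final concentrations; growth by OD600.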
Abeta rescue – qHTS for compounds that reverse cellular toxicity of Amyloid beta (A-beta) peptide in yeast: Primary Screen | 0.063% of 410,000 active | AID 1347071, 2019 | yeast expressing A-beta42, growth rescue, OD600, 48 h; response scale: 0% DMSO, 100% iron-clioquinol control | Potency, µM (doses to about 46.1 µM), usual class: activators; also: nearly all actives have a fitted effect of over 55% in size
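Growth rescue measured by 600 nm absorbance after 48 h yeast culture at 30 C with compound. Values normalized between DMSO and an equimolar ferric chloride plus clioquinol control.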
aSyn yeast inh – qHTS of alpha-syn Inhibitors; 0.14% of 370,000 active; Potency, µM (series often up to 46.1 µM), without a hit: at the highest dose growth rescue (activation), actives largely listed as activators; AID 652106, 2013; Yeast expressing alpha-synuclein, growth rescue, BacTiter-Glo, 24 h; also: % of control where 0% means no effect; nearly all actives have a fitted effect of over 65% in size
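Rescue of yeast growth: cells expressing toxic alpha-synuclein, induced in galactose at OD600 0.02, incubated with compound 24 h at 30 C. ATP luminescence quantified growth; inhibitors of toxicity appear as activators.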
TDP43 rescue – qHTS of TDP-43 Inhibitors; Potency, µM (titrated, usually from 46.1 µM), without a hit: at the top dose growth rescue (activation), most hits filed as activators; TDP-43 expressing yeast growth rescue, BacTiter-Glo, 24 h; 1.8% of 410,000 active; also: % of control where 0% means no effect; nearly all actives have a fitted effect of over 50% in size
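Cell-based yeast growth screen: TDP-43 expression induced in galactose, inoculum OD600=0.02 after raffinose pregrowth to mid-log. Read-out BacTiter-Glo luminescence at 24 hr, 30 deg C; inhibition of toxicity seen as signal increase.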
* = called active by the depositor; i = inactive; ? = inconclusive; nt = no result given; [ ] = another dose, or the depositor's remark. Calls follow the shape of the dose curve; as a rule, active = well fitted curve in the direction sought with a large enough effect; inconclusive = small, poorly fitted or top-dose-only effect, or another doubt; inactive = no such curve, though single readings can be large; an effect the other way counts as inactive or inconclusive. Potency is read from the fitted curve at half-maximal effect.

SMILES | FUS suppressor | Abeta rescue | aSyn yeast inh | TDP43 rescue
CN(C)/[N+]([O-])=N/Oc1ccc([N+](=O)[O-])cn1 | nt | nt | 0% | nt
Cc1ccc(NC(=O)C2CCCN(c3nnc(-n4cccc4)s3)C2)cc1C (stereo not given) | i | nt | nt | nt
Cc1cccc(N2CCN(C3=NC(=O)C(=C4CCCCC4)S3)CC2)c1 | i | i | nt | 7.1µM*
C#CCOC(=O)Nc1cccn(Cc2c(Cl)cccc2Cl)c1=O | i | i | -8% | 11µM*
CCCC[C@H](C(=O)N(C)c1cccc(OC)c1)[C@@H](O)c1ccc(Cl)cc1 | i | nt | nt | nt
Nc1ncnc2c1ncn2C1CCCO1 (stereo not given) | i | i | -13% | 35µM*
O=C(c1ccc(F)cc1)c1ccc(CN2C(=O)c3ccccc3C2=O)o1 | i | i | 2% | 13µM*
COc1cccc(/C=C/C(=O)c2cccc([N+](=O)[O-])c2)c1 | i | i | 18% | 10%
CCOc1ccccc1NC(=O)CSc1nc2c(c(=O)[nH]1)CCC2 | i | i | nt | 13%
Cc1ccccc1C1C(C#N)=C2N=C(N)c3c(sc4c3CCCCC4)N2C2=C1C(=O)CC(C)(C)C2 (stereo not given) | 28µM* | i | 1% | 9%
CCCCCCC(=O)c1c(C)[nH]c(C(=O)OCC)c1C | i | i | -3% | 10µM*
CC(C)(C)C1CCC(=NNC(=O)c2cc3c(s2)CCCC3)CC1 (stereo not given) | nt | i | -16% | -2%
N#Cc1ccc(/C=C2\C=Cc3ccccc32)cc1 | nt | nt | -9% | nt
COc1ccc(N2C(=O)CC(Sc3n[nH]c(-c4ccccc4)n3)C2=O)cc1 (stereo not given) | i | i | -8% | 2µM*
CC(Oc1ccccc1)C(=O)Nc1ccc(C(=O)OCc2cc(=O)n3ccsc3n2)cc1 (stereo not given) | ? | i | nt | 20µM*
O=C(NC1CCCCN(Cc2ccc(Cl)cc2)C1=O)c1ccc(-c2ccccc2)cc1 (stereo not given) | i | nt | nt | nt
Cc1ccn2c(Nc3c(C)cccc3C)c(-c3ccc(Cl)s3)nc2c1 | i | i | nt | 25%
Cc1cc(C)cc(NC(=S)NCc2cccs2)c1 | nt | i | -4% | 5%
COc1ccc2nc(N(Cc3cccnc3)C(=O)Cc3ccccc3)sc2c1 | i | i | nt | 32µM*
O=CNc1cc(-c2cccc(F)c2)cn2c(-c3ccc(F)c(Cl)c3)cnc12 | i | i | -6% | 16µM*
Cc1ccc(-c2nnc(SCC(=O)Nc3ccc(Oc4ccccc4)cc3)n2-c2ccc(Cl)cc2)cc1 | i | nt | nt | nt
COC(=O)/C=C1\OC(C2CC2)c2ccccc21 (stereo not given) | i | i | -9% | 28µM*
O=C(NCc1ccccn1)c1cc(-c2ccccc2Cl)nc2ccccc12 | nt | i | 5% | 20µM*
Cc1nn(-c2ccccc2)c2sc(C(=O)O)cc12 | i | i | -22% | ?
O=C(COc1ccccc1C(=O)Nc1ccccc1)Nc1ccccc1-c1ccccc1 | nt | nt | -5% | nt
SMILES | FUS suppressor | Abeta rescue | aSyn yeast inh | TDP43 rescue
O=c1c(Cl)c(Cl)cnn1Cc1ccccc1Cl | nt | i | 4% | 35µM*
C[C@H](NC(=O)c1nc[nH]c1C(=O)N[C@@H](Cc1ccccc1)C(=O)OC(C)(C)C)c1ccccc1 | ? | i | 8% | 16%
COc1cccc(C(=O)Nc2cccc(-c3cn4ccsc4n3)c2)c1OC | i | i | nt | 13µM*
O=C1CC(c2ccccc2)CC(=O)C1Sc1ccc(Cl)cc1 (stereo not given) | nt | i | 17% | 10µM*
O=C1N/C(=N/N=C/c2ccc(F)cc2)SC1c1ccccc1 (stereo not given) | i | i | -4% | 7%
Cc1cc(OCC(=O)NNC(=O)c2cnccn2)cc(C)c1Cl | i | ? | 18µM* | ?
COc1ccc2c(c1)c1nnc(SC)nc1n2C | i | i | 3.5µM* | 2.8µM*
O=C(NCc1ccccc1)c1cc(C2CCCCN2C(=O)CCc2ccccc2)on1 (stereo not given) | i | i | 8% | 35µM*
O=C(OCc1csc(Nc2ccccc2)n1)c1ccc(Cl)cc1 | i | ? | -17% | 10µM*
O=C1CSC(=S)N1c1cccc(O)c1 | i | i | ? | -5%
Cn1c(/C(C#N)=C/c2ccccc2Br)nc2ccccc21 | i | i | nt | 11µM*
Cc1c(C(=O)OC(C)C(=O)N(C)Cc2ccccc2)oc2ccccc12 (stereo not given) | i | i | 1% | 35µM*
Cn1ncc(Cl)c1C(=O)N1CCN(c2ccc(Cl)c(Cl)c2)CC1 | ? | i | 13% | 13µM*
O=C(Nc1ccc(-c2nc3cccnc3s2)cc1)c1ccco1 | i | i | -8% | 0%
Brc1ccc(CSc2nnc(-c3cnccn3)n2Cc2ccco2)cc1 | nt | i | 8% | 35µM*
COc1cc(/C=C2\C(=O)ON=C2c2ccccc2)cc(Br)c1O | i | i | 29% | 11µM*
O=C(COC(=O)c1ccc(Sc2ncn[nH]2)c([N+](=O)[O-])c1)Nc1cccc(Cl)c1F | i | nt | nt | nt
Cc1ccc2c(c1)C(c1ccc(F)cc1)N(C(=O)COc1ccc(Cl)cc1Cl)CC(=O)N2 (stereo not given) | ? | i | nt | 11%
COc1ccc(C)cc1NC(=O)CSc1nnc(-c2n[nH]c3c2CCC3)n1N | i | nt | nt | nt
COc1ccc(NC(=O)Nc2cc(C)nn2-c2ccccc2)cc1 | i | nt | nt | nt
O=c1cc(O)c2ccc(O)cc2o1 | i | i | ? | 14µM*
C[C@H]1COc2cc(Br)ccc2S(=O)(=O)N1Cc1cn(CC2CCCCC2)nn1 | i | nt | nt | nt
CC(C)Cn1c(N)c(C(=O)COC(=O)c2ccc(Cl)cc2)c(=O)n(C)c1=O | i | i | 14% | nt
COc1ccc(CC(=O)NCCc2csc(-c3ccc(C(F)(F)F)cc3)n2)cc1 | i | i | -4% | 11%
Fc1ccc(Nc2ncnc3sc4c(c23)CCC4)cc1 | i | i | 32µM* | 18µM*
SMILES | FUS suppressor | Abeta rescue | aSyn yeast inh | TDP43 rescue
O=c1oc2cc(O)ccc2c2c1CCCC2 | i | i | 14% | 13µM*
CCOC(=O)NN=C1c2ccccc2-c2ccccc21 | i | i | -1% | 5µM*
CCC(=O)N1CCc2cc(CNS(=O)(=O)c3ccc(Cl)s3)ccc21 | i | i | nt | 13µM*
O=C(NCc1ccccc1)C1C(c2ccc3c(c2)OCO3)=Nc2ccccc2N1C(=O)c1ccccc1 (stereo not given) | i | i | -1% | 13µM*
CN1CCc2c(sc3nc(SCC(=O)N4CCCCC4)n(-c4ccccc4)c(=O)c23)C1 | i | i | 5.6µM* | -12%
Nc1c(-c2ccccc2)cnn1-c1cccc([N+](=O)[O-])c1 | i | i | 2% | 20µM*
O=C(NC(=S)Nc1ccc(N2CCOCC2)cc1)c1cccc(Cl)c1 | i | i | 0% | 16µM*
CC(C)S(=O)(=O)N1CCN(c2nc(-c3cccs3)nc3ccccc23)CC1 | nt | nt | 3% | nt
